About 25 (0.04%) of roughly 59,000 compounds were called active. The rule behind the calls is not given here. Only a selection was taken, and actives are over-represented in it overall.
experiment: qHTS Assay for Spectroscopic Profiling in Resorufin Spectral Region; conditions: Compound fluorescence, resorufin region 547/598 nm, buffer
Text: NIH Molecular Libraries Screening Centers Network [MLSCN] NIH Chemical Genomics Center [NCGC] […] Occasionally, the artifactual effect may originate from the compound#s own spectral or other biophysical properties which generally tend to track its assay concentration. Pre-screening/profiling the library with respect to the compounds# spectral properties should help one exclude false positives early on. While the most informative fluorescent profiling data set is obtained by performing a full excitation and emission scan of each well by using a monochromator-based plate reader, such an approach is practical only on a very limited scale as scanning each well requires long time. An alternative approach, applied here, is to perform plate reader scans using selected excitation and emission wavelength pairs to generate a multidimensional relational database that correlates compound concentration and the respective relative fluorescence intensity at a given wavelength set. A standard curve of resorufin present on each plate as six-point concentration series, was used to compute a normalized fluorescence response, termed dye-equivalent concentration, for each compound at each concentration.
NCGC Assay Protocol Summary: Buffer: 100 mM Tris buffer, pH 8.0 Dye standard plate: The wells in columns 1 through 4 of a Kalypsys polypropylene 1536-well compound plate were filled with standard solutions of fluorophore corresponding to the spectral region of interest. Solutions of resorufin were placed in the following wells: M1, N1: 3 mM, M2, N2: 300 uM, M3, N3: 30 uM, M4, N4: zero (DMSO), O1, P1: 3 uM, O2, P2: […], O3, P3: 300 nM, O4, P4: zero (DMSO). Assay Steps: Six uL of buffer were dispensed to 1536-well Greiner black plates. Compounds and dye standards (23 nL) were transferred via Kalypsys PinTool. The plates were incubated for 15 min at room temperature, and then read on ViewLux (Perkin-Elmer) High-throughput CCD imager using 547 nm and 598 nm excitation and emission filter set. Keywords: NIH Roadmap, MLSCN, MLI, MLSMR, qHTS, NCGC, Resorufin, Fluorescent Profiling.

Max dye-equivalent concentration, inactive:
O=C(CCCn1c(SCC(=O)c2ccc(F)cc2)nc2ccccc2c1=O)NCc1ccco1, CC(=O)Nc1ccc(S(=O)(=O)Nc2ccc(N3CCOCC3)c(F)c2)cc1, COc1ccccc1N(C(=O)Cn1nnc2ccccc21)C(C(=O)NCc1ccco1)c1ccc(C)o1 (centres undefined), O=C(CN1CCOCC1)Nc1ccc(NC(=O)CN2CCOCC2)c(Cl)c1, Cn1cccc1C(=O)N1CCC[C@@]2(CCN(Cc3nccs3)C2)C1, Cc1nc2cnc(Nc3ccccc3)nc2n(C[C@H]2CCCO2)c1=O, O=C(CCCN1C(=O)CCC1=O)Nc1ccc(Cl)c(C(F)(F)F)c1, O=C1[C@@H]2C(Cc3ccc(O)cc3)NC3(C(=O)Nc4ccc(F)cc43)[C@@H]2C(=O)N1c1ccc(F)cc1 (some centres undefined), CN(C(=O)CSc1nnnn1-c1ccccc1)C1CCCCC1, CCN(Cc1ccncc1)C(=O)[C@@H](CO)c1ccccc1, COC(=O)c1ccc(Oc2nc(Nc3ccc(F)cc3)nc(N3CCCC3)n2)cc1, CCC(C)(C)n1nnnc1C(c1ccccc1OC)N1CCSCC1 (centres undefined), Cc1cc(C)c2nc(N3CCCC3)c(C#N)cc2c1, COCCN(C(=O)CCC(=O)Nc1ccccn1)C(C(=O)NCCC(C)C)c1ccc(OC)cc1 (centres undefined), Cc1ccc(NC(=O)CN2CCC3(O)CCCCC3C2c2ccc3c(c2)OCO3)c(C)c1 (centres undefined), O=S(=O)(NCc1ccccn1)c1ccc(Br)s1, Cc1ccccc1N1CCN(S(=O)(=O)C[C@@]23CC[C@H](C[C@H]2NC(=O)[C@@H](N)CCS(C)(=O)=O)C3(C)C)CC1, CCCCn1c(SCc2ncc(-c3ccccc3)o2)nc2cc(S(N)(=O)=O)ccc21, Cn1c(SCC(=O)OC2CCCCC2)nnc1-c1ccc(S(=O)(=O)N2CCCC2)cc1, CC(C)C(NC(=O)c1cccc(S(=O)(=O)N2CCOCC2)c1)C(=O)NCCc1ccccn1 (centres undefined), O=C(NCCN=C1NS(=O)(=O)c2ccccc21)c1ccc(S(=O)(=O)N2CCOCC2)cc1, CN(C)c1ccc(-c2nc(NCCN3CCOCC3)c3ccccc3n2)cc1, O=C(c1ccco1)N1CCC[C@@]2(CCN(Cc3nccs3)C2)C1, COc1ccc(S(=O)(=O)NC(CC(=O)NCc2ccccc2OC)c2ccco2)cc1 (centres undefined), COc1cccc(OCC(O)CN2CCN(CCO)CC2)c1 (centres undefined), Cc1nn2c3cc(N4CCOCC4)ccc3nc2c2ccccc12, COc1ccccc1N1CC(O)=C(c2nc3ccccc3s2)C1=N, C=CCC(NCCCO)c1cccc(OC)c1OC (centres undefined), CCOCCc1c(O)nc(SCC(=O)NCc2ccco2)[nH]c1=O, O=C(O)C1OC(C(=O)O)C2C1C(F)(F)C2(F)F (centres undefined), NCCNCC1CCNCC1, C=CCn1c(COc2ccccc2C)nnc1SCC(=O)O, O=C(O)C1CC=C(Cl)CC1C(=O)NCc1ccccc1 (centres undefined), CCC(=O)N1CCc2cc(S(=O)(=O)NC(C(=O)N3CCc4ccccc4C3)C(C)C)ccc21 (centres undefined), Cc1ccc(S(=O)(=O)NCCN2CCOCC2)cc1C, CCOC(=O)c1c(C)[nH]c(C)c1C(=O)CSc1nc(N)cc(N)n1, Cc1ccc(S(=O)(=O)N2CCC(C(=O)N[C@@H](C)C(=O)NCCc3ccccc3)CC2)cc1, CCN1C(=O)/C(=C\N2CCN(c3cccc(Cl)c3)CC2)SC1=S, CCCCC[C@H](O)CCCC(=O)O, Cc1cc(C)cc(OCc2nnc(SCC(=O)OC3CCCCC3)o2)c1, N#CC1=C(N)Oc2n[nH]c(CSc3ccccc3)c2C12C(=O)Nc1ccccc12 (centres undefined), O=C(CSc1nc2ccccc2[nH]1)c1cccs1, COc1ccc(CN2C(=O)CN=C2Nc2ccc(C)cc2C)cc1, CCCOC(=O)C1=C(C)NC2=C(C(=O)C(C(=O)OC)C(C)C2)C1c1ccc(N(C)C)cc1 (centres undefined), COc1ccc(CCNC(=O)c2ccc3c(c2)NC(=O)C(N2CCOCC2)S3)cc1OC (centres undefined), CC(C)(C)c1cc(C(=O)NCc2cccnc2)ccn1, CC(C)(CNCC(O)c1ccccc1)N1CCOCC1 (centres undefined), COc1ccc(-n2c(SCC(=O)NCc3cccs3)nnc2-c2ccoc2C)cc1, CC(C)C(c1nnnn1C1CCCC1)N1CCN(c2ccccc2F)CC1 (centres undefined), COc1ccc(-c2c3c(=O)n(C)c(=O)n(C)c3cn2NC(C)=O)cc1, Cn1c(=O)c(CCc2ccccc2)nc2cnc(Nc3ccccc3)nc21, CCCC(=O)Nc1cc(OCC)c(NC(=O)NC2CCCCC2)cc1OCC, CCC(=O)NC(=Nc1nc2ccccc2s1)NC(=O)CC, O=C(NCCCN1CCOCC1)c1cc(-c2ccc(Cl)cc2)on1, Cc1ccc(S(=O)(=O)N2CCOCC2)cc1C(=O)NCc1ccc(F)cc1, Cc1ccc(C(=O)CS(C)(=O)=O)cc1, Cc1cc(N2C(=O)c3ccc(C(=O)NCc4ccccc4)cc3C2=O)no1, COCCn1c(=O)c(-c2ccccc2)nc2cnc(N3CCOCC3)nc21, Nc1cc(=O)nc(SCc2ccccc2)n1Cc1ccco1, CCOc1ccc(C(C)C)cc1S(=O)(=O)n1nc(C)cc1C, Nc1nc2c(ncn2[C@H]2CC[C@@H](CO)O2)c(=O)n1C(=O)c1ccccc1, CCOc1ccc(N(CC(=O)NCc2ccc(OC)cc2)S(=O)(=O)c2c(C)noc2C)cc1, CN(C)CCNC(=O)C(C(=O)c1ccccc1)n1ccccc1=O (centres undefined), CC(C)(C)NC(=O)Cn1nnc(-c2ccccc2Cl)n1, CSc1ccc(-c2c(C#N)c(N)nc3c2c(C)nn3-c2ccccc2)cc1, O=c1[nH]c(=O)n([C@H]2C[C@H](O)[C@H](CO)O2)cc1Br, Cc1ccc(CNC(=O)CN2CCN(Cc3ccc(Cl)cc3)C2=O)cc1, COCCn1c(=O)c(-c2cccs2)nc2cnc(N3CCN(C)CC3)nc21, CCNc1ncc2nc(CCc3ccccc3)c(=O)n(-c3ccc(OC)cc3)c2n1, COc1cc(C(=O)Nc2oc(-c3ccccc3)c(-c3ccccc3)c2C#N)cc(OC)c1OC, Cc1c(-c2nn(C)c(=O)c3ccccc23)oc2ccc(F)cc2c1=O, O=C(Nc1cnccn1)c1cccnc1, O=C1N=C(N2CCOCC2)CS1, C[N+]1(CCNC(=O)/C=N/O)CCCCC1, C=CCn1c(SCc2csc(C)n2)nc2scc(-c3ccc(C)o3)c2c1=O, CCOC(=O)C1CCN(C(=O)CC2C(=O)N(Cc3ccccc3)C(C)c3nc4ccccc4n32)CC1 (centres undefined), Cc1ccc(F)cc1NC(=O)c1cccc(N(C)C)c1, CC(=O)N1CCC(C(=O)Nc2nc(-c3ccccc3)ns2)CC1, O=C(NCCCN1CCN(c2ccccc2F)CC1)C1CCC(=O)N1C1CCCCC1 (centres undefined), O=C1C(=O)N(CCN2CCOCC2)C(c2ccccn2)/C1=C(/O)c1ccc(Cl)cc1 (centres undefined), Cc1cc(C)c(C)c(S(=O)(=O)Nc2ccc(O)cc2)c1C, COc1cccc2c(C)c(C(=O)O)[nH]c12, Cc1ccc(-n2c(Cc3cccs3)nnc2SCC(=O)OC(C)C)cc1, Cc1c(S(=O)(=O)O)ccc(N=Nc2c(O)c(C(=O)O)cc3ccccc23)c1Cl, C=CCn1c(SCC(=O)NC23CC4CC(CC(C4)C2)C3)nc(O)cc1=O, Cc1nc2ccccc2cc1O, COc1cc2[nH]c(=O)n(CCC(=O)NC3CCN(Cc4ccccc4)CC3)c(=O)c2cc1OC, C[C@H](CCC(=O)NCC(=O)O)[C@H]1CC[C@H]2[C@H]3[C@@H](C[C@@H](O)[C@]12C)[C@]1(C)CC[C@H](O)C[C@@H]1C[C@@H]3O, CCC(C(=O)N1CCOCC1)n1c(C(=O)OC)cc2occc21 (centres undefined), O=C(Cn1c(=S)nc2ccccn21)N1CCc2ccccc2C1, CCOc1ccccc1/C=c1\sc2nc(-c3ccco3)nn2c1=O, CCCOc1ccccc1-c1nc(SCCC(=O)O)n[nH]1, CCC(C)Sc1nc2c(c(=O)[nH]c(=O)n2C)n1CC(O)COc1cccc2ccccc12 (centres undefined), CCOC(=O)N1CCN(C(=O)CSc2nnc(-c3c[nH]c4ccccc34)n2CCOC)CC1

Source: PubChem BioAssay AID588 (National Center for Advancing Translational Sciences (NCATS), 2007)
